This passage reports inhibition results from PubChem BioAssay AID2557 (NMMLSC, 2010).

Values joined by “and” are separate entries in the source; they are usually repeats but may differ in a detail not shown here. Equal entries are not always repeated. The whole screen tested about 330,000 compounds, of which about 650 (0.2%) were called active. What follows is part of a selection rich in actives, with near analogues and random picks from the rest. A number with no mark means an inactive call. Rule as the data show it: active = inhibition above about 50%; inactive = the rest.

The target of the assay is Integrin alpha-4 (Homo sapiens) (UniProt P13612). Put plainly: inhibition in human VLA-4 binding assay, primary screen, VLA-4 allosteric modulator project, MLPCN library, flow cytometry, VLA-4 expressing cells (AID 2557). The note with it: ligand binding flow cytometry, hits give high values, about 7 µM as worked out from the volumes in the protocol.
Integrin alpha-4 (Homo sapiens), sequence (P13612 whole entry, looked up): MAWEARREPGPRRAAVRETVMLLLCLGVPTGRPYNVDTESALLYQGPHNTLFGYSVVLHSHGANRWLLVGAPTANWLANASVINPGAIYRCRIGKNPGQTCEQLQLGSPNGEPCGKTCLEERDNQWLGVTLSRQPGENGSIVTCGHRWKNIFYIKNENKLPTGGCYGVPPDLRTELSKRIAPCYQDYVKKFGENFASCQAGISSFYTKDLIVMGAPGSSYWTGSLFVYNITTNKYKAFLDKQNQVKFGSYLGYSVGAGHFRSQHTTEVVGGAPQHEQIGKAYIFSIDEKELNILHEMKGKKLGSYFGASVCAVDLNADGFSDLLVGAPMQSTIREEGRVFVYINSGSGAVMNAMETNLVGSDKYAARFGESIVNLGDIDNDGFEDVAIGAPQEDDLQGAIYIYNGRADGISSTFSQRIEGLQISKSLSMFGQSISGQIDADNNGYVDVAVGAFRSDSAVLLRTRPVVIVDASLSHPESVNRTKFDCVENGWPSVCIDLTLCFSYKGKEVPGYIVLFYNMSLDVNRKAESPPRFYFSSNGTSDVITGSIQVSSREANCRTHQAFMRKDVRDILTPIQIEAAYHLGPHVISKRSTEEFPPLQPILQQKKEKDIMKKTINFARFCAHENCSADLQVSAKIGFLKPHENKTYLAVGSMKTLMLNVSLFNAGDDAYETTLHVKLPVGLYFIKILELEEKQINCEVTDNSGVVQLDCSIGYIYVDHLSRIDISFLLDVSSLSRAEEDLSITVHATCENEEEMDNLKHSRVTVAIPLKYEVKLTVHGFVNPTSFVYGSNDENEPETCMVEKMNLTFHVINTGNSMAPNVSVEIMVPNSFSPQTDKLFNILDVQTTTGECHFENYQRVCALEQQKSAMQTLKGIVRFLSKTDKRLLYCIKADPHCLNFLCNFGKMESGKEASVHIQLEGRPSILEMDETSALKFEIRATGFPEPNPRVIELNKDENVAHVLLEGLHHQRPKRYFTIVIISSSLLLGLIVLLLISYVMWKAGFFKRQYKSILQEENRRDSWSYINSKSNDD
As to `CCOC(=O)C1=C(C)OC(N)=C(C(=O)OC)C12C(=O)Nc1ccc(Br)cc12` (stereo not given), the inhibition is 15.8%.
The same measure for `C=CCN1C(=O)C2(C(C(=O)OCC)=C(N)Oc3c2c(=O)oc2ccccc32)c2ccccc21` (stereo not given): 59.3% (active).
Regarding `C=CCn1c(O)c(/C=N/N2CCOCC2)c(=O)[nH]c1=S`, the inhibition was 7.33%.
The same measure for `CN(C)C(=O)Oc1cc(OC(=O)N(C)C)cc(C(O)CNC(C)(C)C)c1` (stereo not given): -22.5% and -5.62%; for `COc1ccc(-n2c(-c3ccccc3)nc3ccccc3c2=O)cc1`: -3.5%.
For the compound `CCc1nnc(NS(=O)(=O)c2ccc(N=Cc3c(O)n(-c4ccccc4)c(=O)[nH]c3=O)cc2)s1`, the inhibition was -0.39%.
For `O=c1c2ccccc2nc(-c2ccc(Cl)cc2Cl)n1-c1ccncc1` the value was 62.6% (active); for `CCOC(=O)CC1=C(C(=O)OCC)C2(C(=O)N1)C(C(=O)OC)=C(N)Oc1ccccc12` (stereo not given), -7.95%; for `Cc1nc2ccccc2c(=O)n1-c1ccc(Cl)cc1Cl`, 24.4%.
Turning to `Cn1c(O)c(C(=Nc2ccc(F)cc2)c2ccccc2)c(=O)n(C)c1=O`, the inhibition was 5.63%.

Usually inhibition stands for the relative decrease from the control value, in per cent.
